Results: PubChem BioAssay
Calls of active or inactive are those of the source.

Legend:
[1] = small molecules captured by biotinylated probe aFSTL3 – biochemical, small-molecule microarray, fluorescence 635/667, stem cell growth factor project, primary screen (AID 1064); conditions: higher = more signal;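 note: measures binding of the biotinylated anti-FSTL3 antibody to printed compounds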
[2] = binders from COS7 lysate, DM2A8 probe, primary screen, torsin A project, cell lysate, small-molecule microarray, fluorescence 635/667 (AID 1065); conditions: higher = more signal, COS7 lysate expressing mutant human TOR1A
[3] = small molecules captured by biotinylated probe aFGF2 – biochemical, small-molecule microarray, fluorescence 635/667, stem cell growth factor project, primary screen (AID 1067); conditions: higher = more signal;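 note: measures binding of biotinylated aFGF2 protein to printed compounds on slides; z-score merges feature fluorescence and signal-to-noise across triplicate slides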
[4] = small molecules captured by biotinylated probe aFGF10 – biochemical, small-molecule microarray, fluorescence 635/667, stem cell growth factor project, primary screen (AID 1071); conditions: higher = more signal;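 note: score merges 667 nm spot intensity and signal to noise from triplicate slides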
[5] = target: Neurogenic locus notch homolog protein 2 (Homo sapiens) (UniProt Q04721); experiment: small molecules binding Notch2 protein – biochemical, small-molecule microarray, 635 nm fluorescence, stem cell growth factors, primary screen (AID 1073); conditions: higher = more signal
[6] = target: Pro-neuregulin-1, membrane-bound isoform (Homo sapiens) (UniProt Q02297); experiment: small molecules binding neuregulin-1 protein – biochemical, small-molecule microarray, fluorescence 635/667, psychiatric disease protein project, primary screen (AID 1075); conditions: NRG1 binding, 635 nm fluorescence, higher = more signal;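 note: score combines 667 nm spot fluorescence with signal to noise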
[7] = test system: Neuregulin-1 EGF-like domain; experiment: small molecules binding NRG1 EGF domain – biochemical, small-molecule microarray, 635 nm fluorescence, primary screen (AID 1081); conditions: higher = more signal;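 note: binding of the protein to compounds printed on small-molecule microarray slides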
[8] = FRG1 expression reporter modulators in myotubes – cell-based, C2C12 myotubes, firefly/Renilla luciferase, luminescence, FRG1 inhibition for FSHD, primary screen (AID 1084); conditions: FRG1 promoter luciferase, higher = more signal, called active from +8 up or from −8 down
[9] = small molecules captured by biotinylated probe aFST – biochemical, small-molecule microarray, fluorescence 635/667, stem cell growth factor project, primary screen (AID 1086); conditions: higher = more signal;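 note: score merges 667 nm fluorescence with signal-to-noise of each printed compound spot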
[10] = binders of probe aHhip on microarray, primary screen, stem cell growth factor project, biochemical, small-molecule microarray, fluorescence 635/667 (AID 1087); conditions: higher = more signal;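 note: score merges spot fluorescence at 667nm with spot signal to noise ratio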
[11] = test system: PRMT1 (protein arginine N-methyltransferase 1); experiment: small molecules binding arginine methyltransferase PRMT1 – biochemical, small-molecule microarray, 635 nm fluorescence, primary screen (AID 1088); conditions: higher = more signal;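 note: binding of Prmt1 protein to compounds spotted on small-molecule microarray slides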
[12] = growth effects on S. cerevisiae YJM789 – YJM789 clinical isolate, OD600, 24 h, basal, primary screen (AID 1089); conditions: higher = more signal, called active from +8 up or from −8 down;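 note: growth of clinical yeast isolate S. cerevisiae YJM 789 seeded 1000 cells per well; test concentration not given here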
[13] = S. pombe growth modifiers, basal conditions – strain 972, OD600, 24 h, no modulator, primary screen (AID 1090);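 note: basal condition with compound alone and no growth modifier present; test concentration not given here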; conditions: S. pombe 972 growth, higher = more signal, called active from +8 up or from −8 down
[14] = budding yeast growth modifiers under rapamycin – strain BY4716, OD600, 96 h, primary screen (AID 1091); note: test concentration not given here; conditions: S. cerevisiae BY4716 + rapamycin, higher = more signal, called active from +8 up or from −8 down
[15] = target: Torsin-1A-interacting protein 2 (Homo sapiens) (UniProt Q8NFQ8); experiment: small molecules binding lysate-expressed LULL1 – cell lysate, human LULL1 lysate, 635/667 nm fluorescence, primary screen (AID 1092); conditions: small-molecule microarray, hLULL1 lysate binding, 635 nm fluorescence; higher = more signal;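 note: probe is lysate of COS7 cells overexpressing human LULL1; score merges per-feature 667 nm fluorescence with signal-to-noise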
[16] = optical density change of DRC41 E. coli – strain DRC41, OD650, 24 h, E. coli filamentation project, primary screen (AID 1093);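 note: MC1000 strain lacking acrAB efflux and sulA so SOS filamentation is blocked; test concentration not given here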; conditions: E. coli DRC41 growth, higher = more signal, called active from +8 up or from −8 down
[17] = probe aLefty2 binding to arrayed compounds – biochemical, biotinylated probe, 635/667 nm fluorescence, primary screen (AID 1094); conditions: small-molecule microarray, higher = more signal;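 note: score merges spot fluorescence near 667 nm with spot signal-to-noise ratio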
[18] = test system: Noggin (protein binding on small-molecule microarray); experiment: small molecules binding Noggin protein – biochemical, 635/667 nm fluorescence, primary screen (AID 1095); conditions: 635 nm fluorescence, higher = more signal;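 note: score merges 667 nm feature fluorescence with signal to noise over triplicate slides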
[19] = target: Neurogenic locus notch homolog protein 3 (Homo sapiens) (UniProt Q9UM47); experiment: small molecules binding NOTCH3 protein – biochemical, 635/667 nm fluorescence, primary screen (AID 1096); conditions: small-molecule microarray, 635 nm fluorescence, higher = more signal
[20] = probe aEGFR binding to arrayed compounds – biochemical, biotinylated probe, 635/667 nm fluorescence, primary screen (AID 1097); conditions: small-molecule microarray, higher = more signal;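 note: probe is a biotinylated anti-EGFR antibody binding compounds printed on slides; score combines fluorescence near 667 nm and signal to noise of each spot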

Chain of Neurogenic locus notch homolog protein 2 (Homo sapiens) (Q04721 whole entry, looked up, canonical isoform): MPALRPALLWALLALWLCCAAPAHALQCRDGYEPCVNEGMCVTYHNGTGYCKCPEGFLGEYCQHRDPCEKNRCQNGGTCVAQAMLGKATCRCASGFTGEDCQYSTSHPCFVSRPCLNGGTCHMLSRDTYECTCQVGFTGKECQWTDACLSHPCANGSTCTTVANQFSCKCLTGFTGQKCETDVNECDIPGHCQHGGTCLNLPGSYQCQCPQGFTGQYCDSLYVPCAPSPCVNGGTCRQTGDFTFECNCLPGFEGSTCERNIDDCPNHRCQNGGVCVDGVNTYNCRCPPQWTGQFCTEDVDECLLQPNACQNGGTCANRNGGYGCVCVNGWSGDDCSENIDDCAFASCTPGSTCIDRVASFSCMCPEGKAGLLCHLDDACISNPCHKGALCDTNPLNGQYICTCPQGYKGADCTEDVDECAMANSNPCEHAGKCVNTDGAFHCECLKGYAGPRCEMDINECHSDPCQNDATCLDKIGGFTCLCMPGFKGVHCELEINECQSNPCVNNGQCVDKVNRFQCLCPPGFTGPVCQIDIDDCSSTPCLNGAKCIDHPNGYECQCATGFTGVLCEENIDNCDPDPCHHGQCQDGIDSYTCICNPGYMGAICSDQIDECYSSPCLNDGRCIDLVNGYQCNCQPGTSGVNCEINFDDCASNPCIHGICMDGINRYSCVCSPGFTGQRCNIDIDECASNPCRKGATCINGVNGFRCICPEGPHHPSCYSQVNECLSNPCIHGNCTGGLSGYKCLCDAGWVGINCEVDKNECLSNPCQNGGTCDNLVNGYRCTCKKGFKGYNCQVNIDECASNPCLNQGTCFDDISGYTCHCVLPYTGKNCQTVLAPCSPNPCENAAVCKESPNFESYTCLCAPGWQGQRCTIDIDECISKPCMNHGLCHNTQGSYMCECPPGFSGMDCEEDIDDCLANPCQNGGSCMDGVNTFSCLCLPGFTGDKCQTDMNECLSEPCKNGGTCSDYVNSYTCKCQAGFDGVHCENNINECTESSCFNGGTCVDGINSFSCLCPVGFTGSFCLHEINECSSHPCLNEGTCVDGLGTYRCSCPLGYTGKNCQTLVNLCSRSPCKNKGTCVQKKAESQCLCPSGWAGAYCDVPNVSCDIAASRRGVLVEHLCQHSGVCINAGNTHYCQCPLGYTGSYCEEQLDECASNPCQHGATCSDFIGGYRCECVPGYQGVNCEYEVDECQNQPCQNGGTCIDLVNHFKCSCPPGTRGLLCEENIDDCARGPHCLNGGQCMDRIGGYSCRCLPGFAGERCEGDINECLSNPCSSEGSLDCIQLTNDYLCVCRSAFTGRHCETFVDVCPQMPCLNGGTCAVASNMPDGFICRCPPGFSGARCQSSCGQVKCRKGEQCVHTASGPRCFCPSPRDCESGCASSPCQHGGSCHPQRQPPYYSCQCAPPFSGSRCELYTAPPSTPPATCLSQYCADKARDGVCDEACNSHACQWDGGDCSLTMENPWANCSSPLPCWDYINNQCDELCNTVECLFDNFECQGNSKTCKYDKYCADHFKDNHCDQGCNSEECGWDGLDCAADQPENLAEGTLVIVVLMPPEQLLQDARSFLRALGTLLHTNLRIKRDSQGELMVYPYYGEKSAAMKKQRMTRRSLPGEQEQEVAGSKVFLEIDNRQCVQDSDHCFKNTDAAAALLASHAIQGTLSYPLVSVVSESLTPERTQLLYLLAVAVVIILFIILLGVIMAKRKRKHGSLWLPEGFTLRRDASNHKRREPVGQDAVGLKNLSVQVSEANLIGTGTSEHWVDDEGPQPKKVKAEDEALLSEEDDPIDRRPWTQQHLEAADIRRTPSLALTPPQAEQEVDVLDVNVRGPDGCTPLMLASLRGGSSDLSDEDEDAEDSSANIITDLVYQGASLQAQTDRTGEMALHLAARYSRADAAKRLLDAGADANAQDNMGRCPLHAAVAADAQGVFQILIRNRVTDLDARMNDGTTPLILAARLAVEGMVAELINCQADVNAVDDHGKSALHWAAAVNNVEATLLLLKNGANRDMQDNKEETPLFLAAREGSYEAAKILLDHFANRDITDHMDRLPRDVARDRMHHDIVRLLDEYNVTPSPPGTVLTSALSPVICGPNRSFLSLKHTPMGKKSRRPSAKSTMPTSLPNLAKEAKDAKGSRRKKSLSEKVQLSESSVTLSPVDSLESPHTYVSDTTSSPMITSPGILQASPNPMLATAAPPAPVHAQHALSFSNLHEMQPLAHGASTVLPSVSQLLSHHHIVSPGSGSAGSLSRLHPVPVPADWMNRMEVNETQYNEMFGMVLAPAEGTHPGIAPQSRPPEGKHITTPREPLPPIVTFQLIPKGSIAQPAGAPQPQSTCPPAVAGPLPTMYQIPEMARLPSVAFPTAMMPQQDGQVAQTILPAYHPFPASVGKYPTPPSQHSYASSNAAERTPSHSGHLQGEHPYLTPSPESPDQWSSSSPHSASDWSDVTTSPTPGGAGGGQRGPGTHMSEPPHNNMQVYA
Chain of Pro-neuregulin-1, membrane-bound isoform (Homo sapiens) (Q02297 whole entry, looked up, the tested form may be a part, canonical isoform): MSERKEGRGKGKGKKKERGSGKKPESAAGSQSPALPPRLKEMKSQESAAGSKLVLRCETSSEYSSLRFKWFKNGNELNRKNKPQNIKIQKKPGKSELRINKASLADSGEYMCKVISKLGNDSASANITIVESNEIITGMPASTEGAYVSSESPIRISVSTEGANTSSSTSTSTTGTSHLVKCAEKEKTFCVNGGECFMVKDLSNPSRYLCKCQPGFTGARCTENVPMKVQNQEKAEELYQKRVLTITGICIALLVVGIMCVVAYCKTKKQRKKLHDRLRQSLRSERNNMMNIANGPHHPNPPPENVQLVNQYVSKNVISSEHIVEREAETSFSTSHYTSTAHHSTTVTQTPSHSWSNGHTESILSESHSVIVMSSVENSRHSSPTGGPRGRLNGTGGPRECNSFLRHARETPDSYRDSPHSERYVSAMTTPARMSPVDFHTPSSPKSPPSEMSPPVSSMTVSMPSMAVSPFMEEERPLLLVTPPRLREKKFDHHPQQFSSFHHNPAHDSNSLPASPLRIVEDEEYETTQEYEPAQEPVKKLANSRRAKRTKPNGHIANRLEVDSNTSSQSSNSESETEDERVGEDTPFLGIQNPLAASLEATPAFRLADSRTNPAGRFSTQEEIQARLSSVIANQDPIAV
Chain of Torsin-1A-interacting protein 2 (Homo sapiens) (Q8NFQ8 whole entry, looked up): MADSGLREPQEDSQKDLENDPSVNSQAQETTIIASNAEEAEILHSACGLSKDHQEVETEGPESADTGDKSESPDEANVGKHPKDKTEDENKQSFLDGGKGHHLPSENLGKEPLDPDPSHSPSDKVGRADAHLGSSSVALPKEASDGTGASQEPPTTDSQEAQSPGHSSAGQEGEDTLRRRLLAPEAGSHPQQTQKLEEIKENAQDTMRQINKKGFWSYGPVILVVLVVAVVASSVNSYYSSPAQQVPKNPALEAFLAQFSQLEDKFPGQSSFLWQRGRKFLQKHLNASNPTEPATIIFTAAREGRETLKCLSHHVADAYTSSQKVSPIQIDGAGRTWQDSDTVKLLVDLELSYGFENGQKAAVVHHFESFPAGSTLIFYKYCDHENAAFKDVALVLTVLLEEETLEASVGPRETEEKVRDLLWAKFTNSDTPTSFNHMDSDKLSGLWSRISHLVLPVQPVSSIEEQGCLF

| SMILES | composite z-score [1] | composite z-score [2] | composite z-score [3] | composite z-score [4] | composite z-score [5] | composite z-score [6] | composite z-score [7] | z-score [8] | composite z-score [9] | composite z-score [10] | composite z-score [11] | z-score [12] | z-score [13] | z-score [14] | composite z-score [15] | z-score [16] | composite z-score [17] | composite z-score [18] | composite z-score [19] | composite z-score [20] |
| --- | --- | --- | --- | --- | --- | --- | --- | --- | --- | --- | --- | --- | --- | --- | --- | --- | --- | --- | --- | --- |
| COc1ccccc1CN1C(=O)c2ccccc2[C@](Cc2ccccc2I)(C(=O)NCC(C)C)[C@@H]1c1ccc(CO)cc1 | 1.21 | 0.204 | -0.0049 | -0.452 | -0.396 | 1.2 | 1.15 | -2.55 (inactive) | 0.0126 | 0.142 | 1.33 | -0.747 (inactive) | -0.652 (inactive) | 0.0134 (inactive) | 2.11 | 2.2 (inactive) | 0.103 | -0.371 | 0.139 | -0.0721 |
| Cc1ccc(S[C@]2(C(=O)NCCCN(C)C)CC(=O)N(C3Cc4ccccc4C3)[C@@H]2c2ccc(CO)cc2I)cc1 | 0.533 | -0.602 | -0.0281 | -0.25 | 0.0374 | 1.88 | 0.522 | -0.967 (inactive) | 0.404 | -0.0373 | 0.961 | -0.471 (inactive) | -2.87 (inactive) | 1.32 (inactive) | 1.14 | -0.42 (inactive) | -0.035 | -0.978 | -0.105 | -0.0828 |
| COCCOC(=O)N1C(=O)[C@@]2(c3cc(C#CCC(C(=O)OC)C(=O)OC)ccc31)[C@H](C(=O)Nc1nc3ccccc3s1)[C@H]1C(=O)O[C@H](c3ccccc3)[C@H](c3ccccc3)N1[C@@H]2c1ccc(OCCO)cc1 | 0.357 | 0.773 | 0.224 | 0.81 | 1.22 | 0.166 | 1.23 | 4.17 (inactive) | 0.853 | -0.0699 | 1.54 | 1.74 (inactive) | 0.657 (inactive) | 2.14 (inactive) | 1.43 | 1.43 (inactive) | 0.483 | 1.89 | 1.05 | 0.232 |
| CC(C)(C)OC(=O)CC[C@]1(C(=O)NCC(O)CO)N=C(c2ccc(OCCCO)cc2)O[C@H]1c1ccccc1N=[N+]=[N-] (stereo not given in full) | 0.929 | 1.34 | 0.171 | 0.53 | 1.02 | 1.58 | 1.17 | 3.99 (inactive) | 0.967 | -0.189 | 0.98 | -0.652 (inactive) | -0.0793 (inactive) | -0.517 (inactive) | 3.62 | 0.821 (inactive) | 0.595 | 0.187 | 0.398 | 0.0506 |
| CC1CC/C=C\[C@H]2OC34C=CCN(c5ccc6ccccc6c5)C(=O)[C@H]3N(C(C)CO)C(=O)[C@@H]4C2C(=O)O1 (stereo not given in full) | 0.018 | -1.51 | -0.178 | -0.489 | -0.858 | -0.318 | -0.0133 | 1.14 (inactive) | -0.187 | -0.0994 | 0.541 | 0.612 (inactive) | -0.197 (inactive) | 0.407 (inactive) | -0.172 | -0.312 (inactive) | -0.244 | -1.1 | -0.0196 | -0.252 |
| NC(=O)NCC#Cc1ccc2c(c1)[C@]1(C(=O)N2)[C@H](c2ccc(OCCO)cc2)N2[C@H](c3ccccc3)[C@H](c3ccccc3)OC(=O)[C@H]2[C@@H]1C(=O)O | -0.218 | 1.36 | -0.187 | 0.23 | -0.459 | 1.68 | -0.269 | 0.542 (inactive) | 0.0897 | -0.374 | -0.541 | 0.467 (inactive) | -0.662 (inactive) | 0.23 (inactive) | -0.143 | 0.775 (inactive) | -0.139 | -0.292 | -0.343 | -0.209 |
| O=C(O)[C@H](Cc1ccccc1)n1cc(C2(O)CCCCC2)nn1 | -0.44 | 0.444 | -0.103 | 0.262 | -0.0666 | 0.0741 | 0.993 | 1.64 (inactive) | 0.163 | -0.0645 | 0.499 | -0.418 (inactive) | 0.255 (inactive) | -0.444 (inactive) | 1.71 | -1.15 (inactive) | -0.137 | 0.392 | 0.541 | -0.0211 |
| COc1ccc([Si](C)(C)[C@@H]2[C@@H](CC(=O)N3Cc4ccccc4C[C@H]3CO)O[C@]3(C(=O)N(Cc4ccc(N5CCOC5=O)cc4)c4ccccc43)[C@H]2C)cc1 | -0.169 | 0.669 | -0.178 | 0.284 | 0.405 | 1 | 1.09 | -2.85 (inactive) | 0.27 | 0.0274 | 1.57 | -0.631 (inactive) | 0.693 (inactive) | 3.78 (inactive) | 1.56 | 1.36 (inactive) | -0.133 | 1.55 | 1.13 | -0.0947 |
| CN1C(=O)[C@@H]2[C@@H](CC(COc3ccccc3)=C3[C@@H](CCc4ccccc4)OB(O)C[C@@H]32)C1=O | -0.124 | 0.275 | -0.0415 | 0.121 | 0.371 | 0.445 | 0.56 | -0.799 (inactive) | 0.0157 | -0.0994 | 0.359 | -0.973 (inactive) | -0.793 (inactive) | -0.862 (inactive) | 0.384 | -0.372 (inactive) | -0.205 | 0.231 | -0.138 | -0.15 |
| CCOc1cc(C(O)C2C=CC3C(=O)N(c4ccccc4)C(=O)C3N2Nc2ccccc2F)ccc1O (stereo not given) | 2.51 | 0.112 | 0.252 | 0.334 | 0.935 | 2.06 | 1.37 | 0.118 (inactive) | 1.51 | 0.02 | 0.196 | 1.54 (inactive) | -0.428 (inactive) | 1.81 (inactive) | 3.01 | -0.199 (inactive) | 0.615 | -0.596 | 0.0983 | 0.561 |
